# Screens as filed in PubChem.
# In the library only some 4.7% were active in any assay of this set; here they are far more common.
# D1 ag: human D1 receptor agonism | P21728 | HEK293 T-REx D1 cells, calcium flux, agonist mode | activation, % at 2 µM | actives 1% (n = 360,000) | AID 504660; also: 0% is about no effect
# Target sequence (P21728 whole entry, looked up): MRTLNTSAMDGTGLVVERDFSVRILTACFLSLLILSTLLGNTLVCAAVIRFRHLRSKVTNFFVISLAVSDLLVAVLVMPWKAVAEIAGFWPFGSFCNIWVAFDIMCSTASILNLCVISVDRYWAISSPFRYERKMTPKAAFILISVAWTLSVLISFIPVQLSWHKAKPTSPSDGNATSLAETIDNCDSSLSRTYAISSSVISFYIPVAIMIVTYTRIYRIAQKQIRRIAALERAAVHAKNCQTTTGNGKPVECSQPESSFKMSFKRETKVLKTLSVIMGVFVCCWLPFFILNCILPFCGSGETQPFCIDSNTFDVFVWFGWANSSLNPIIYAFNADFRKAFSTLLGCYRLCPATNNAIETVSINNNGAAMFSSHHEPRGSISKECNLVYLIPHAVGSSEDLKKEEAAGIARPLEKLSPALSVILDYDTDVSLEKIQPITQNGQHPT
#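 Inducible HEK293 T-REx D1 cells, force-coupled to calcium signalling, were plated at 4000 cells/well with tetracycline and held overnight at 30 C. After no-wash calcium dye loading, compound-evoked calcium rise over 180 s flagged agonists.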
# D1 potentiator: human D1 dopamine receptor positive modulation | P21728 | HEK293 TREx D1 cells, calcium flux, dopamine EC20 potentiation | potentiation, % at 10 µM | actives 0.036% (n = 360,000) | AID 504651; in the data active = potentiation above about 30%; also: 0% is about no effect
# TRHR PAM: allosteric enhancers of human TRH receptor. enhancement, % at 2 µM. TRHR cells, fluo-8 calcium fluorescence, EC20 TRH enhancement. actives 0.66% (n = 360,000); in the data active = enhancement above about 30%; also: 0% is about no effect
#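 Enhancer read-out: after compound pinning and an initial kinetic agonist-mode read, an EC20 of TRH (10 nM final) was injected and fluo-8 calcium signal (Ex 480/Em 530) followed at 1 s/cycle for 100 cycles in TRHR-expressing cells.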
# TRHR agonist: activates the human TRH receptor | P34981 | TRHR cells, calcium flux fluo-8, FDSS agonist mode | activation, % at 2 µM | actives 0.18% (n = 360,000) | AID 493084; also: 0% is about no effect
#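 Read-out: compound-evoked intracellular calcium rise in TRHR cells, fluo-8 dye, kinetic FDSS fluorescence at 1 s/cycle following a 10-cycle baseline. Cells cultured overnight before dye loading (30 min–1.5 h, RT).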
# D1 antag: blocks dopamine activation of the human D1 receptor; activity change, negative = inhibition, % at 10 µM; AID 504652; actives 3.2% (n = 360,000); HEK293 TREx D1 cells, calcium flux, dopamine EC80; active compounds read low; in the data active = activity change below about -30%; also: % is scaled to controls: 0 for no effect and ±100 for the full control effect
#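 Calcium flux readout: force-coupled, inducible Hek293 Trex D1 line, cells induced overnight at 30 C with tetracycline, dye-loaded 30–90 min at RT. Antagonism scored against EC80 dopamine challenge given 180 s after compound.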
# * = called active by the depositor; . = no result shown. Rule as the data show it, unless noted: active = activation above about 30%; inactive = the rest.
SMILES,D1 ag,D1 potentiator,TRHR PAM,TRHR agonist,D1 antag
O=C(CCC(=O)N1CCOc2ccccc21)NCCCN1CCCCC1,0.7,-7.9,-0.5,0.3,4.6
O=C(CSc1nc2ccsc2c(=O)n1-c1ccc(Br)cc1)NCc1ccccc1,5.7,-2.8,2.0,-0.6,7.6
CCOC(=O)c1c(C)[nH]c(C)c1S(=O)(=O)N(C)CC(=O)N1CCN(c2ccccc2OC)CC1,2.2,-3.2,-1.8,-0.3,-1.5
Cc1ccc(-c2nn(-c3ccccc3)cc2/C=N/O)cc1,58.5*,37.9*,5.5,-0.5,-1.0
O=C(Nc1ccc2c(c1)OCCO2)c1ccc(NC(=O)C2CCCO2)cc1 (stereo not given),0.7,-6.2,-4.9,0.5,-49.3*
CCc1ccc2oc(C(=O)Nc3cc(Cl)ccc3OC)cc(=O)c2c1,0.9,-1.4,6.8,0.4,-48.3*
COc1ccccc1CC(=O)Nc1ccc(S(=O)(=O)N(C)C2CCN(C)CC2)cc1,2.4,-3.0,0.0,0.0,7.8
COc1cc(-c2nnc(-c3ccc(S(=O)(=O)c4ccccc4)cc3)o2)cc(OC)c1OC,0.7,0.5,1.0,0.0,-31.1*
CC(C)c1nn2c(=O)cc(COC(=O)C3CCCCC3)nc2s1,3.0,-3.5,2.9,0.1,12.4
CCSc1nc(C)c(C)c(=O)[nH]1,1.0,-4.6,8.1,-0.8,-23.8
COc1cccc(/C(O)=C/c2nc3ccc(C(=O)NCCc4cccc(C)c4)cc3[nH]c2=O)c1,46.2*,-8.1,-1.2,18.4,-40.6*
CC1CCN(C(=S)NC(=O)c2cccc([N+](=O)[O-])c2)CC1,1.5,3.5,0.9,0.1,11.6
CCC1CCCCN1C(=O)c1cc(COc2ccc3ncccc3c2)on1 (stereo not given),12.3,-4.5,-1.2,-0.2,-42.0*
COc1ccccc1NC(=O)c1nnn(Cc2ccccc2)c1NC(C)=O,3.0,1.1,3.2,-0.9,-48.0*
CC1(c2cccc(Br)c2)NC(=O)N(CC(=O)NC2CCCCC2)C1=O (stereo not given),0.3,-1.9,-0.6,-0.4,-33.6*
COc1ccc(NC(=O)CSc2nnc(Cc3cccn3C)n2CCc2ccccc2)c(OC)c1,-0.6,2.6,7.1,-0.6,1.2
Cc1cc(Cn2nnc(-c3ccc(Br)cc3)n2)cc(C)c1O,2.0,-1.2,10.5,1.0,-12.3
CN1C(=O)CC(c2ccco2)Sc2ccccc21 (stereo not given),1.7,-4.8,35.0*,-0.5,-20.3
CC1CC(C)CN(CCCNC(=O)c2ccc3c(c2)N(Cc2ccccc2)C(=O)c2ccccc2S3=O)C1 (stereo not given),80.2*,-6.5,-4.5,-0.8,3.0
Cc1nc2c(C(=O)NCCCN(CC(C)C)CC(C)C)cnn2c(C)c1Cc1c(F)cccc1Cl,-2.4,5.8,1.7,0.0,1.5
Cc1cccc(N=Nc2ccc(O)c3ncccc23)c1,29.5,10.7,-17.7,-3.4,27.9
N#C/C(=C/c1ccc(C(=O)O)cc1)C(=O)NCc1ccccc1,3.5,-9.6,-6.4,-0.1,-4.7
Cc1cc(C)c2c(n1)SCCN2C(=O)Nc1ccc(C(=O)Nc2cc(Cl)ccc2C)cc1,4.3,-2.4,2.9,0.3,-32.7*
COCCN1C(=O)C(=O)/C(=C(/O)c2ccc(S(=O)(=O)N3CCCCC3)cc2)C1c1ccc(OC)cc1 (stereo not given),1.3,-0.3,10.8,-0.3,4.9
COc1ccc(CCNC(=O)CCCn2c(=O)c3ccccc3n(Cc3ccccc3C)c2=O)cc1OC,-0.9,2.8,11.2,-0.8,-32.8*
SMILES,D1 ag,D1 potentiator,TRHR PAM,TRHR agonist,D1 antag
CCCC(=O)NC(C)c1nc2ccccc2n1Cc1ccccc1 (stereo not given),-2.0,-1.6,2.8,-1.0,4.6
O=C(COc1ccccc1)N1CCN(C(=O)c2ccccc2F)CC1,6.5,.,1.3,-2.0,-8.3
O=[N+]([O-])c1ccc(N(c2ccccc2)c2ccccc2)cc1,42.0*,1.3,-1.1,-0.4,20.9
CCc1ccc(S(=O)(=O)Nc2cccc(-c3ccc(N4CCOCC4)nn3)c2)cc1,9.4,3.0,8.2,-0.2,13.4
COc1ccc(F)cc1C(=O)C1CCCN(Cc2c[nH]c3ccccc23)C1 (stereo not given),46.8*,-4.4,4.0,2.8,-43.1*
CCOc1ccc2nc(C)cc(Nc3ccccc3OCC)c2c1,25.0,-1.2,11.0,-0.6,-49.0*
COCc1nn2c(N)c(-c3ccccc3)cnc2c1-c1ccccc1,1.8,-6.7,3.6,0.3,-35.0*
COC(=O)c1ccc(NC(=O)CC2C(=O)N(c3cccc(F)c3)C(=O)N2CC(C)C)cc1 (stereo not given),9.9,0.1,9.6,-2.3,-33.0*
Cc1ccc(C(=O)N(Cc2nnc(-c3ccc(Cl)cc3)o2)C2CC2)o1,-0.6,1.7,-13.9,-1.5,0.6
Cc1ccccc1Cn1c(=O)n(CCC(=O)NCc2ccco2)c(=O)c2sccc21,-1.2,1.1,-3.8,-1.9,5.2
O=C(COC(=O)CCC(=O)c1ccc(F)cc1)NCc1ccco1,-0.3,-8.4,2.7,-0.4,-31.6*
Cc1ccc2occ(CC(=O)N(Cc3ccc(Cl)cc3)Cc3ccco3)c2c1,90.1*,21.1,3.3,-1.3,-26.2
COc1cc([N+](=O)[O-])ccc1NC(=O)CSc1nncn1-c1cccnc1,0.0,-5.7,20.1,-0.3,-29.9
O=c1/c(=C/c2ccc(O)cc2)sc2n1CCCN=2,9.1,-3.6,-0.3,0.2,4.3
COc1ccc(OC)c(NC(=O)c2ccc(-c3nc(CSc4ccccc4)c(C)o3)cc2)c1,3.8,0.6,-2.9,0.8,-32.1*
O=C(NNc1ccccc1[N+](=O)[O-])Nc1ccc(Cl)c(Cl)c1,14.0,3.5,8.7,-0.7,-27.4
CC1=NN(c2ccccc2)C(=O)/C1=C\C=C1\N(C)c2ccccc2C1(C)C,44.1*,-2.6,-0.7,6.3,-32.4*
COc1ccc(S(=O)(=O)N(CC(=O)O)c2ccc(C)cc2)cc1,2.7,2.9,1.1,0.1,-49.7*
COc1ccc(-c2cn[nH]c2C)cc1,-0.6,-0.1,30.8*,-1.2,-36.5*
O=C(c1ccccc1F)c1cc2c(cc1[N+](=O)[O-])OCCO2,1.6,-2.4,5.7,-0.6,-9.2
Oc1ccc(Br)cc1/C=N/n1c(C2CCCCC2)n[nH]c1=S,36.8*,3.3,3.0,-0.6,-7.6
CCc1cc(C(=O)N2CCCC(C(=O)c3ccc(C(F)(F)F)cc3)C2)n(C)n1 (stereo not given),3.9,-3.3,-1.5,1.1,3.2
CN(Cc1ccccc1F)c1ccc(S(=O)(=O)N2CCCC2)cn1,12.6,-8.4,-0.7,-1.4,-31.6*
